Records with an inconclusive call do not appear. Activity calls are given as the source filed them. Unless noted, the call rests on the fitted dose curve; in most records, active means well fitted curve in the direction sought with a large enough effect in the repeat runs; inconclusive means weak or mixed curves; inactive means no such curve, though single readings can be large; an effect the other way counts as inactive or inconclusive.
Tests used:
[1] = qHTS assay for small molecules that induce genotoxicity in human embryonic kidney cells expressing luciferase-tagged ATAD5 (AID 651632); further: nearly all actives have a fitted effect of over 15% in size
In short: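 Reporter cells (HEK293T) express luciferase-tagged ATAD5, a protein that accumulates after DNA damage. Treat 16 hr at 37C/5% CO2, add Amplite, wait 30 min at RT, and read luminescence.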

[2] = qHTS assay for small molecule agonists of the p53 signaling pathway - cell viability (AID 651633; calls by dose curve;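 further: p53RE-bla HCT reporter cells with a stable beta-lactamase p53 reporter; series mostly up to about 83 µM; nearly all actives have a fitted effect of over 30% in size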)
In short: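 p53RE-bla cells, seeded at 4,000 per well and rested 5 h at 37 C/5% CO2, received compounds in DMSO for 16 h at 37 C. CellTiter-Glo was then added, and luminescence was read after 30 min at room temperature to gauge cytotoxicity.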

[3] = qHTS assay for small molecules that induce genotoxicity in human embryonic kidney cells expressing luciferase-tagged ATAD5 - cell viability (AID 651634; calls by dose curve; further: nearly all actives have a fitted effect of over 25% in size)
In short: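 Seeding of 2,000 HEK293T ATAD5-luciferase cells per well preceded pin-tool compound transfer. Plates sat 15.5 hr at 37C under 5% CO2, then fluorescence was read after 30 min with CellTiter-Fluor.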

[4] = qHTS assay to test for compound auto fluorescence at 590 nm (red) in HepG2 cells (AID 720674)
In short: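 Rose Bengal sodium served as the red fluorophore standard. HepG2 monolayers (overnight attachment, MEM with 10% FBS) were exposed to test compounds for 1 hr at 37 C and read at Ex 540/Em 590 nm.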

[5] = qHTS assay to test for compound auto fluorescence at 535 nm (green) in HepG2 cells (AID 720675)
[6] = qHTS assay to test for compound auto fluorescence at 460 nm (blue) in HEK293 cells (AID 720678)
In short: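 Intrinsic compound fluorescence is recorded in live HEK293 cultures after overnight incubation at 37C, 5% CO2, using excitation 405 nm and emission 460 nm. Values are referenced to triamterene.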

[7] = qHTS assay to test for compound auto fluorescence at 590 nm (red) in HEK293 cells (AID 720679)
In short: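 Red autofluorescence, HEK293 cells: 2,000 cells/well; attach 4-5 hr 37C; add 23 nL cpd or DMSO; incubate o/n 37C 5% CO2; read Ex540/Em590; Rose Bengal sodium reference.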

[8] = qHTS assay to test for compound auto fluorescence at 535 nm (green) in HEK293 cells (AID 720680)
[9] = qHTS assay to test for compound auto fluorescence at 460 nm (blue) in HEK293 cell free culture (AID 720681)
In short: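 Test compounds were pinned into cell-free culture medium (DMEM with 10% FBS) and fluorescence was read directly at Ex/Em 405/460 nm. Signals were expressed as fluorescence equivalents of triamterene, with DMSO vehicle as control.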

[10] = qHTS assay to test for compound auto fluorescence at 535 nm (green) in HEK293 cell free culture (AID 720682)
In short: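 Read-out: 485/535 nm fluorescence intensity, calibrated against fluorescein. Medium only (DMEM + 10% FBS, no cells); test compound or DMSO vehicle added by pintool before plate reading.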

[11] = qHTS assay to test for compound auto fluorescence at 590 nm (red) in HEK293 cell free culture (AID 720683)
In short: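 Tox21 10K library compounds were pinned into cell-free DMEM with 10% FBS and fluorescence was read at excitation 540 nm. Activity is expressed as Rose Bengal sodium equivalency.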

[12] = qHTS assay to test for compound auto fluorescence at 590 nm (red) in HepG2 cell free culture (AID 720684)
In short: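 Red fluorescence (540 nm excitation, 590 nm emission) was measured after compound transfer into cell-free MEM supplemented with 10% FBS. Values are equivalencies against Rose Bengal sodium.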

[13] = qHTS assay to test for compound auto fluorescence at 460 nm (blue) in HepG2 cell free culture (AID 720685)
In short: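 Compound (23 nL) or DMSO pinned into cell-free MEM with 10% FBS; blue fluorescence read at 405/460 nm excitation/emission, expressed as auto-fluorescence equivalency to triamterene.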

[14] = qHTS assay to test for compound auto fluorescence at 535 nm (green) in HepG2 cell free culture (AID 720686)
[15] = qHTS assay to test for compound auto fluorescence at 460 nm (blue) in HepG2 cells (AID 720687)
In short: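 Cells (2,000/well in MEM with 10% FBS) attached overnight at 37 C, then were exposed to compound or DMSO for 1 hr at 37 C, 5% CO2. Fluorescence read at Ex/Em 405/460 nm, expressed as triamterene-equivalent signal.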

[16] = qHTS assay for small molecule disruptors of the mitochondrial membrane potential - cell viability (AID 720634; calls by dose curve;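 further: human HepG2 liver cancer cells; series mostly up to about 83 µM; nearly all actives have a fitted effect of over 20% in size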)
In short: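 Measuring cytotoxicity alongside mitochondrial potential, the screen quantified ATP by luminescence in HepG2 cells after 1 hr compound incubation and a 30 min room-temperature CellTiter-Glo step.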

[17] = target: Glucocorticoid receptor (Homo sapiens) (UniProt P04150); experiment: qHTS assay to identify small molecule agonists of the glucocorticoid receptor (GR) signaling pathway (AID 720691; active means well fitted activation curve with a large enough effect in the signal ratio in the repeat runs, not every such curve was filed as active; the % refers to the signal ratio)
In short: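 Reporter read-out: fluorescence intensity following 2 h room-temperature LiveBLAzer B/G FRET substrate loading. Prior step: GR-bla HeLa cells held 4 h, then treated 18 h at 37 C.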

[18] = target: Glucocorticoid receptor (Homo sapiens) (UniProt P04150); experiment: qHTS assay to identify small molecule antagonists of the glucocorticoid receptor (GR) signaling pathway (AID 720692; active means well fitted inhibition curve with a large enough effect in the signal ratio in the repeat runs, not every such curve was filed as active; the % refers to the signal ratio)
In short: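 Dexamethasone (5 nM final) stimulated a stably integrated GRE-beta-lactamase reporter in HeLa cells during 18 h co-incubation with compounds; signal was quantified as fluorescence intensity of B/G FRET substrate after 2 h.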

[19] = qHTS assay for small molecule disruptors of the mitochondrial membrane potential (AID 720635)
In short: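 HepG2 cells (2,000/well) attached overnight at 37C, then took compound for 1 hr at 37C, 5% CO2. Mito-MPS dye was added for 30 min; fluorescence was read at 490/535 nm (monomers) and 540/590 nm (aggregates).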
On the % scale 0 is the no-effect control and ±100 the full control effect.

Sequence of Glucocorticoid receptor (Homo sapiens) (P04150 whole entry, looked up): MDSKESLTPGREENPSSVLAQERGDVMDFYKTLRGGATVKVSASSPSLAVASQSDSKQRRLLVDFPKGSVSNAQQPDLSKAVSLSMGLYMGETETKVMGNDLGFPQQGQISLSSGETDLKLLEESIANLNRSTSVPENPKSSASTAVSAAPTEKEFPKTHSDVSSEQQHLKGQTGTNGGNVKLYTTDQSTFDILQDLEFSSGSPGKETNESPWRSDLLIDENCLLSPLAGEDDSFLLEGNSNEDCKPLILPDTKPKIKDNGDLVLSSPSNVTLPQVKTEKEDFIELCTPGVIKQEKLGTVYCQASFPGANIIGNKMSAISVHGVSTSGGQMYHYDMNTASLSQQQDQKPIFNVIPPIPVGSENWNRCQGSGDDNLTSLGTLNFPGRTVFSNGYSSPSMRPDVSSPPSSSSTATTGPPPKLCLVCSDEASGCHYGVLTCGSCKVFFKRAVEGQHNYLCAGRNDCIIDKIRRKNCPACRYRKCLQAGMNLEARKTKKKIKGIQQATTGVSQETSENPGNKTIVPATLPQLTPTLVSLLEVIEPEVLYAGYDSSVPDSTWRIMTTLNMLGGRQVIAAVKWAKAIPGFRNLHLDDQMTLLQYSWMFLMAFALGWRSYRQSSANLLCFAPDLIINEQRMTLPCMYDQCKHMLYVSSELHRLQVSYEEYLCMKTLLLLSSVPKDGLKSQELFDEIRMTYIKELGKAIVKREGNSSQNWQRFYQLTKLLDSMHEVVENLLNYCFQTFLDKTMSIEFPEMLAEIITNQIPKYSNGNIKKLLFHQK

NC(N)=N/N=C/c1c(Cl)cccc1Cl
inactive: Potency [1] | Potency [2] | Potency [3] | outcome [4] | outcome [5] | Potency [6] | outcome [7] | outcome [8] | Potency [9] | outcome [10] | outcome [11] | outcome [12] | Potency [13] | outcome [14] | Potency [15]

CCCCCCCCCCCCCCCCCBr
inactive: Potency [1] | Potency [2] | Potency [3] | Potency [16] | fluorescence, relative to Rose Bengal [4] -0.244% [at 18.6 µM] | fluorescence, % of fluorescein control [5] -0.0441% [at 18.6 µM] | fluorescence, % of fluorescent control [7] 0.301% [at 18.6 µM] | fluorescence, % of fluorescein [8] 0.0114% [at 18.6 µM] | fluorescence, % of fluorescent control [9] -0.0559% [at 18.6 µM] | activity change [10] -0.0304% [at 18.6 µM] | fluorescence, % of Rose Bengal [12] 0.0382% [at 18.6 µM] | fluorescence, % of fluorescent control [13] 0.0584% [at 18.6 µM] | fluorescence, % of fluorescein control [14] 0.134% [at 18.6 µM] | fluorescence, % of fluorescent control [15] 0.0228% [at 18.6 µM] | Potency [17] | Potency [18]

CCCCC(CC)(CO)CO
inactive: Potency [1] | Potency [2] | Potency [3] | Potency [16] | outcome [4] | outcome [5] | Potency [6] | outcome [7] | outcome [8] | Potency [9] | outcome [10] | outcome [11] | outcome [12] | outcome [14] | Potency [15]

CC(C)NCC(O)COc1ccc(CC(N)=O)cc1 (stereo not given)
inactive: Potency [1] | Potency [2] | Potency [3] | Potency [16] | outcome [4] | outcome [5] | Potency [6] | outcome [7] | Potency [9] | outcome [11] | outcome [12] | Potency [13] | outcome [14] | Potency [15]

CN(C)CCCNCCCN
inactive: Potency [1] | Potency [2] | Potency [3] | Potency [16] | Potency [19] | outcome [4] | Potency [6] | outcome [7] | Potency [9] | outcome [10] | outcome [11] | outcome [12] | outcome [14] | Potency [15] | Potency [17] | Potency [18]

N[C@H]1C(O)O[C@H](CO)[C@H](O)[C@@H]1O (stereo not given in full)
inactive: Potency [1] | Potency [2] | Potency [3] | Potency [16] | outcome [4] | outcome [5] | Potency [6] | outcome [8] | Potency [9] | outcome [10] | outcome [11] | outcome [12] | Potency [13] | outcome [14] | Potency [15]

CC(C)(C)c1cc(CCC(=O)OCC(COC(=O)CCc2cc(C(C)(C)C)c(O)c(C(C)(C)C)c2)(COC(=O)CCc2cc(C(C)(C)C)c(O)c(C(C)(C)C)c2)COC(=O)CCc2cc(C(C)(C)C)c(O)c(C(C)(C)C)c2)cc(C(C)(C)C)c1O
inactive: Potency [1] | Potency [2] | Potency [3] | Potency [16] | outcome [4] | outcome [7] | outcome [8] | Potency [9] | outcome [10] | outcome [12] | Potency [13] | outcome [14] | Potency [15] | Potency [17] | Potency [18]

C=CC(=O)OCCOC(=O)CCC(=O)O
inactive: Potency [1] | Potency [2] | Potency [3] | Potency [16] | outcome [4] | outcome [5] | outcome [7] | outcome [8] | outcome [10] | outcome [11] | outcome [12] | Potency [13] | Potency [15] | Potency [18]

From PubChem BioAssay (Tox21)
